# The list is not random: actives were taken first. Their share in the collection is about 11%.
# HEK cytotox: cytotoxic compounds in HEK 293 cells; HEK 293 viability, ATP luminescence (CellTiter-Glo), 48-72 h; Potency, µM (highest dose often 115 µM), without a hit: at the highest dose activity change, negative = cytotoxicity, actives largely listed as inhibitors; actives 6.6% (n = 94,000); also: nearly all actives have a fitted effect of over 60% in size
#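 HEK 293 cells seeded at 250 cells/well were exposed to compound for 48 or 72 hr at 37 degree Celsius. Viability taken as ATP content by CellTiter-Glo luminescence.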
# Luciferase inh: Photinus pyralis luciferase inhibition; purified P. pyralis luciferase, luminescence, biochemical; actives 2.5% (n = 76,000); P08659; Potency, µM (doses to about 115 µM), actives largely listed as inhibitors; also: nearly all actives have a fitted effect of over 65% in size
#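 FLuc 10nM, D-luciferin 10uM, ATP 10uM, Mg acetate 10mM, Tris acetate pH 7.5, Tween/BSA; cpd qHTS; enzyme added last; CCD luminescence.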
# NPR1 antag: blocks ANP-stimulated signaling of human Npr1 receptor | HEK293 hNpr1 GloSensor cGMP, ANP-stimulated luminescence | actives 1.6% (n = 76,000) | Potency, µM (titrated, usually from 46.3 µM), inactives show at the highest dose activity change, negative = inhibition, actives largely listed as inhibitors; calls by dose curve; also: nearly all actives have a fitted effect of over 60% in size
# Target sequence (P16066 whole entry, looked up): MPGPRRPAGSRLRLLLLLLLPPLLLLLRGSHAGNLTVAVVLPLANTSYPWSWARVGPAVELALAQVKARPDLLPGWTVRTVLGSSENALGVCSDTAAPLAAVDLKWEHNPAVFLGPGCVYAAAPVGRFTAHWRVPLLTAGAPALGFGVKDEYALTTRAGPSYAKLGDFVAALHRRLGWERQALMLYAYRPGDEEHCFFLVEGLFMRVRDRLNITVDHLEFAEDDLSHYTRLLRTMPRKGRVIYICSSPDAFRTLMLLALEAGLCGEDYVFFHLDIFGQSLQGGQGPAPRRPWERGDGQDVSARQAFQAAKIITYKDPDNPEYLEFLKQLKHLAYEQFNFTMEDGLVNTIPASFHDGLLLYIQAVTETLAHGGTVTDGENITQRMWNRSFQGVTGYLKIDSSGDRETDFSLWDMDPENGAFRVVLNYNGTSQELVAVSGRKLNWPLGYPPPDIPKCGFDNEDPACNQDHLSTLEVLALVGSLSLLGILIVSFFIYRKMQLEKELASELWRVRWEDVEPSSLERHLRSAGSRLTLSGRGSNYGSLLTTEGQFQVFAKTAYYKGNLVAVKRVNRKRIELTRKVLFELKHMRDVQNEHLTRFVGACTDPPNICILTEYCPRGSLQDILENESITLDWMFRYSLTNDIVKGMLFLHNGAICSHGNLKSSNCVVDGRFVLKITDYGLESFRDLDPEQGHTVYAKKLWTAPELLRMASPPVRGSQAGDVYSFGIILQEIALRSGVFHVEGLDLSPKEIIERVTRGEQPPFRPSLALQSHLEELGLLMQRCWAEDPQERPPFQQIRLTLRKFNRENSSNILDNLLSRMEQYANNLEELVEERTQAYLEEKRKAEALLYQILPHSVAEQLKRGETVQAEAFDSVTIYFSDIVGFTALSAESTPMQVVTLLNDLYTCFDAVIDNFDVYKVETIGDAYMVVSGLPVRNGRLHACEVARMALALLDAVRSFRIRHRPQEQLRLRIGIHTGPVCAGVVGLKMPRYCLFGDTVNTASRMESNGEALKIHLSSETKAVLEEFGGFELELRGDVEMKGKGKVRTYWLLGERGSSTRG
#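 HEK293 cells stably expressing human Npr1 and cGMP GloSensor pGS-40F, loaded 2 h with 2% GloSensor reagent, given compound 30 min at room temperature. Luminescence read before and 20 min after 0.1 nM hNppA.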
# NIH3T3 tox: NIH 3T3 cell cytotoxicity | Potency, µM (doses to about 96.7 µM), without a hit: top-dose activity change, negative = cytotoxicity, actives largely listed as inhibitors | NIH 3T3 viability, CellTiter-Glo ATP luminescence, 48-72 h | actives 4.3% (n = 94,000); also: nearly all actives have a fitted effect of over 55% in size
#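 Cytotoxicity was measured by CellTiter-Glo ATP luminescence after 48 or 72 h compound exposure at 37 °C. Mouse NIH 3T3 fibroblasts were seeded at 400 cells/well and dosed by 23 nL pin transfer.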
# * hit, by the source's call; i = inactive; ? = inconclusive; · = no result given; [ ] = another dose, or the depositor's remark. Unless noted, calls follow the shape of the dose curve; as a rule, active = well fitted curve in the direction sought with a large enough effect; inconclusive = small, poorly fitted or top-dose-only effect, or another doubt; inactive = no such curve, though single readings can be large; an effect the other way counts as inactive or inconclusive. % is scaled to controls: 0 for no effect and ±100 for the full control effect; potency is read from the fitted curve at half-maximal effect.
SMILES,HEK cytotox,Luciferase inh,NPR1 antag,NIH3T3 tox
CC(=O)N1CCCN(C(=O)c2ccc3nnc(C4CCOCC4)n3c2)CC1,-2.1%[172 µM],·,·,-19.4%[138 µM]
C[S+](=O)([O-])N1CCN(c2nccc(Nc3ccccc3F)n2)CC1,-10.3%,·,·,-27.1%
COc1ccccc1CNC(=O)C1CCCN1Cc1cccc(-c2ccc(C)c(Cl)c2)c1 (stereo unspecified),39.8µM*,·,·,39.8µM*
O=C(NCc1cccs1)c1cc(-c2cccs2)c2cccn2n1,50.1µM*,·,·,?
CC(C)(C)CC(=O)Nc1nc2c(s1)C[C@@H]1[C@](C)(CO)[C@H](O)CC[C@@]1(C)[C@@H]2CC(=O)NC1CCCCC1,?,i,-0.8%,79.4µM*
O=C(C[C@@H]1CCNC[C@@H]1Cc1cc(CSc2ccccc2)on1)NC1CC1,-25.6%[172 µM],i,3.7%[70.6 µM],-28.1%[174 µM]
CC(=O)N1CCNc2cc(NCc3ccc(F)cc3)ncc2C1,-54.8%[172 µM],?,-10.0%[70.6 µM],-43.1%[138 µM]
Cc1cc(C)c2[nH]c(C(=O)N3CCN(Cc4ccccc4)C(=O)C3C)c(C)c2c1 (stereo unspecified),35.5µM*,i,4.9%,25.1µM*
COc1ccc(C2Cn3nnc(C(=O)N4CCN(C(=O)c5cc(F)ccc5Cl)CC4)c3CO2)cc1 (stereo unspecified),?,i,12.6µM*,?
CC(=O)Nc1cccc(-c2n[nH]c3c2CC(=O)N(CC2CC2)C3)c1,?,i,-9.5%[70.6 µM],?
c1ccc(CN2CCNc3cnc(Nc4ccncn4)cc3C2)cc1,?,i,-1.9%[70.6 µM],?
COc1cccc(C(=O)N2CCCN(c3ccc4nnc(C)n4n3)CC2)c1,i,·,·,1.3%
CN(C)CCOCC1(C)COc2ccc(C(=O)Nc3cccc(Cl)c3)cc2N1 (stereo unspecified),63.1µM*,44.7µM*,-12.9%[70.6 µM],44.7µM*
Cc1cccc(C)c1CN1CC2(COCC1=O)CN(c1ccc(C(F)(F)F)cn1)C2,?,i,-16.9%[70.6 µM],89.1µM*
Cc1ccc(C(=O)NCCNC(=O)c2cccc(-c3ncccc3C#N)c2)cc1,-18.0%,·,·,-15.4%
Cc1ccc2oc([C@H]3CCN(Cc4c[nH]c5ccccc45)C3)nc2c1,31.6µM*,i,?,56.2µM*
OC[C@@H]1O[C@H](CNCc2ccc(F)cc2)[C@H](N2CCN(c3ccccc3)CC2)[C@@H]1O,?,i,3.4%,-16.2%
Cc1ncc(CN2CCC(C(=O)Nc3cccc(-c4cc5ccccc5[nH]4)c3)CC2)cn1,20µM*,i,-1.4%,?
CCOc1ccc(C(=O)N2CCC[C@H]2c2nc(-c3ccc(OC)cc3)no2)cc1OCC,-12.9%,i,-10.6%,-16.3%
COC(=O)C1=C(C)N=C2SC=C(CC(=O)NCC3CCCO3)N2C1c1ccccc1F (stereo unspecified),-27.3%,i,-12.4%,-21.3%
CN(Cc1cccnc1)C1CCCc2ccccc21 (stereo unspecified),56.2µM*,i,-0.3%[70.6 µM],?
CN1CC2(CCN(C(=O)c3cccc(C#N)c3)CC2)CC1CN1CCOCC1 (stereo unspecified),-6.4%,·,·,-11.5%
Cn1cccc1C(=O)N1CCCC1c1nc(CCOCC2CC2)no1 (stereo unspecified),i,·,·,-5.7%
COc1ccccc1Nc1ccnc(N2CCCC(C(=O)N3CCCCC3)C2)n1 (stereo unspecified),35.5µM*,·,·,35.5µM*
Cc1ccc(-c2cn3c(n2)N(C(=O)c2nc4ncccn4n2)CCC3)cc1,39.8µM*,i,5.4%,-16.0%
SMILES,HEK cytotox,Luciferase inh,NPR1 antag,NIH3T3 tox
Cc1nc(-c2ccccc2)n(CC(=O)Nc2ccccc2)c(=O)c1CCO,?,i,1.2%,?
COc1cccc(CNC(=O)CNC(=O)c2ccc(-c3cnc4ccccc4c3)cc2)c1,?,·,·,-15.2%
Cc1ccc(NC(=O)C2CCN(C(=O)c3ncn4c3COC(c3ccc(F)cc3)C4)CC2)c(C)c1 (stereo unspecified),0.7%,35.5µM*,-3.7%,i
NCc1cccc(-c2ccc(OC(F)(F)F)cc2)c1,39.8µM*,·,·,31.6µM*
CCCCCC(=O)N1C[C@@H](C(N)=O)[C@@H]2Oc3ccc(Cl)cc3[C@@H]21,?,·,·,-29.6%
Cn1cccc1C(=O)N1CCCC(n2cc(-c3nc(-c4ccccc4)no3)nn2)C1 (stereo unspecified),?,79.4µM*,?,?
O=C(C1CCCC1)N1CCN(c2nccc(Nc3ccccc3Cl)n2)CC1,?,·,·,14.1µM*
COc1ccc(Cc2nc3nccc(-c4ccc(OC)cc4F)n3n2)cc1,?,i,0.8%,-14.5%
COCCN1CCNc2cc(-c3ccc(Oc4ccccc4)cc3)ncc2C1,50.1µM*,28.2µM*,?,44.7µM*
